We go through 22 compounds from PubChem BioAssay (Tox21).

The nature of test [1]: qHTS assay for small molecules that induce genotoxicity in human embryonic kidney cells expressing luciferase-tagged ATAD5 (AID 651632). Also: nearly all actives have a fitted effect of over 15% in size. The procedure, abridged:
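Reporter cells (HEK293T) express luciferase-tagged ATAD5, a protein that accumulates after DNA damage. Treat 16 hr at 37C/5% CO2, add Amplite, wait 30 min at RT, and read luminescence.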
A general note: In qHTS, concentration-response curves come from the screen itself.

A short description of test [2]: qHTS assay for small molecule agonists of the p53 signaling pathway - cell viability (AID 651633; calls by dose curve; also: nearly all actives have a fitted effect of over 30% in size; also: potency is read from the fitted curve at half-maximal effect). The procedure, abridged:
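p53RE-bla cells were treated with compound for 16 hours at 37 C. Cytotoxicity was then measured as CellTiter-Glo luminescence after 30 min at room temperature.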

Test [3] is described as follows: qHTS assay for small molecules that induce genotoxicity in human embryonic kidney cells expressing luciferase-tagged ATAD5 - cell viability (AID 651634; calls by dose curve; also: nearly all actives have a fitted effect of over 25% in size; also: potency is read from the fitted curve at half-maximal effect). The essentials: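 Seeding of 2,000 HEK293T ATAD5-luciferase cells per well preceded pin-tool compound transfer. Plates sat 15.5 hr at 37C under 5% CO2, then fluorescence was read after 30 min with CellTiter-Fluor.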

Test [4] can be described thus: qHTS assay for small molecule disruptors of the mitochondrial membrane potential - cell viability (AID 720634; calls by dose curve; also: nearly all actives have a fitted effect of over 20% in size; also: potency is read from the fitted curve at half-maximal effect). The procedure, abridged: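 Measuring cytotoxicity alongside mitochondrial potential, the screen quantified ATP by luminescence in HepG2 cells after 1 hr compound incubation and a 30 min room-temperature CellTiter-Glo step.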
A short description of test [5]: qHTS assay for small molecule disruptors of the mitochondrial membrane potential (AID 720635). Also: potency is read from the fitted curve at half-maximal effect. The essentials: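 HepG2 cells exposed to compound 1 hr at 37C, then Mito-MPS dye 30 min. Ratio read of aggregate (540/590 nm) versus monomer (490/535 nm) fluorescence.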
Test [6] in a line: qHTS assay to test for compound auto fluorescence at 590 nm (red) in HepG2 cells (AID 720674). The procedure, abridged:
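Seeding: 2,000 HepG2 cells/well, MEM/10% FBS, overnight 37 C. Dosing: compound vs DMSO. Incubation: 1 hr, 37 C, 5% CO2. Read: fluorescence 540 ex/590 em, Rose Bengal sodium as red reference.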

A short description of test [7]: qHTS assay to test for compound auto fluorescence at 535 nm (green) in HepG2 cells (AID 720675).
Test [8] can be described thus: qHTS assay to test for compound auto fluorescence at 460 nm (blue) in HEK293 cells (AID 720678). The essentials: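 Blue-channel (Ex/Em 405/460 nm) intensity measured in HEK293 cultures after overnight compound exposure at 37C; signal expressed relative to triamterene. Cells plated 2,000 per well in 10% dialyzed FBS medium and allowed 4-5 hr to attach.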
Test [9] in a line: qHTS assay to test for compound auto fluorescence at 590 nm (red) in HEK293 cells (AID 720679). The essentials:
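Red-channel autofluorescence (Ex/Em 540/590 nm; Rose Bengal sodium reference) was measured after overnight 37C, 5% CO2 exposure of attached HEK293 cells, 2,000 per well in medium with 10% dialyzed FBS.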

SMILES strings stand for the structures. “And” between values parts separate entries of the source, which are not always exact repeats. Equal values may be shown once. Results filed as inconclusive are left out. More than one record can exist for a structure, and the calls need not agree. The source made the active and inactive calls. Unless noted, calls follow the shape of the dose curve; as a rule, active = well fitted curve in the direction sought with a large enough effect in the repeat runs; inconclusive = weak or mixed curves; inactive = no such curve, though single readings can be large; an effect the other way counts as inactive or inconclusive.

Regarding `Cc1onc(-c2c(Cl)cccc2Cl)c1C(=O)N[C@@H]1C(=O)N2[C@@H]1SC(C)(C)[C@@H]2C(=O)O`, the Potency result in [1], in test [2], in [3], in [4], in test [5] and in [6] was “inactive” throughout. The Potency entry in test [7], in test [8] and in test [9] was “inactive” each time.

Turning to `COc1ccc(CN2CCN(C(c3ccc(F)cc3)c3ccc(F)cc3)CC2)c(OC)c1OC`, the Potency result in [1], in [4], in [6], in [7], in test [8] and in [9] was “inactive” throughout. Further, the Potency in test [2] is 26.6 µM (active); in test [3], 21.1 µM (active).

For `CN(C)[C@@H]1C(=O)C(C(N)=O)=C(O)[C@@]2(O)C(=O)C3=C(O)c4c(O)ccc(Cl)c4[C@@H](O)[C@H]3C[C@@H]12`, the Potency entry in test [1], in [2], in [4], in test [5], in test [6] and in test [7] was “inactive” in each case. Further, the Potency entry in test [8] and in [9] was “inactive” in each case.

Consider `CC(C)(C)C(=O)OCOC(=O)C1N2C(=O)CC2S(=O)(=O)C1(C)C` (stereo unspecified), for which the Potency result in test [1], in [2], in test [3], in test [6], in test [7] and in [8] was “inactive” in each case. Moreover, the Potency result in test [9] is “inactive”.

Regarding `OC1(c2ccc(Cl)c(C(F)(F)F)c2)CCN(CCCC(c2ccc(F)cc2)c2ccc(F)cc2)CC1`, the Potency entry in test [1], in [4], in test [6], in [7], in test [8] and in test [9] was “inactive” each time. Further, the values for the Potency in [2] and in test [3] were 9.44 µM (active) and 23.7 µM (active), respectively.

As to `Nc1c(Cl)cc(Cl)cc1Cl`, the Potency entry in test [1], in test [2], in test [3], in test [4], in [6] and in test [7] was “inactive” each time. Besides, the Potency result in [8] and in test [9] was “inactive” in each case.

With `O=C(Oc1ccccc1)c1ccccc1C(=O)Oc1ccccc1`, the Potency entry in test [1], in test [2], in test [3], in test [6], in [7] and in test [8] was “inactive” in each case. In test [9], the Potency result is “inactive”.

Turning to `O=C(c1ccc(F)cc1)C1CCN(CCn2c(=O)[nH]c3ccccc3c2=O)CC1`, the Potency entry in test [1], in test [2], in [3], in test [4], in [6] and in test [7] was “inactive” each time. In addition, the Potency result in test [8] and in [9] was “inactive” throughout.

Turning to `CC(C)(C)CC(C)(C)c1ccc(OCCOCC[N+](C)(C)Cc2ccccc2)cc1`, the Potency entry in [1], in [6], in test [7], in test [8] and in test [9] was “inactive” in each case. The Potency in [2] was 29.8 µM (active) and 61.1 µM (active); in test [3] it was 29.8 µM (active) and 68.5 µM (active); in test [5], 11.9 µM (active) and 21.7 µM (active).

Turning to `CC1(C)CCC(C)(C)c2cc(C(=O)Nc3ccc(C(=O)O)cc3)ccc21`, the Potency entry in test [1], in [4], in test [6], in test [7], in test [8] and in test [9] was “inactive” in each case. Moreover, the Potency in test [2] is 61.1 µM (active); in [5] it was 54.5 µM (active).

For `C[C@]12CCC(=O)C=C1CC[C@@H]1[C@@H]2[C@@H](O)C[C@@]2(C)[C@H]1CC[C@]2(O)C(=O)COC(=O)CCC(=O)O`, the Potency result in test [1], in test [2], in test [3], in test [4], in test [6] and in test [7] was “inactive” throughout. The Potency entry in test [8] and in [9] was “inactive” throughout.

In the case of `CCOC(=O)O[C@H](C)OC(=O)c1ccc2c(c1)cc(C(=O)NC1CCN(C(C)C)CC1)n2Cc1cc(-c2ccc(Cl)s2)on1`, the Potency result in test [1], in [6], in test [7], in test [8] and in test [9] was “inactive” each time. The values for the Potency in test [2], in [3] and in [5] were 25.5 µM (active), 57.1 µM (active) and 64.1 µM (active), respectively.

Take `CCCCN(CCCC)c1ccc(C(=O)c2ccccc2C(=O)O)c(O)c1`: the Potency result in test [1], in test [3], in [4], in [6], in test [7] and in [8] was “inactive” in each case. Moreover, the Potency entry in test [9] was “inactive”. The Potency in [2] is 17.4 µM (active).

Turning to `CCCCCCCC/C=C/CCCCCCCC1=NCCN1CCO`, the Potency result in test [1], in [6], in test [7], in test [8] and in test [9] was “inactive” in each case. For the same compound, the Potency in test [2] is 43.3 µM (active); in test [4], 54.5 µM (active); in test [5], 54.5 µM (active).

In the case of `CCCN(CCC)C(=O)C(CCC(=O)OCCCN1CCN(CCOC(=O)Cc2c(C)n(C(=O)c3ccc(Cl)cc3)c3ccc(OC)cc23)CC1)NC(=O)c1ccccc1` (stereo unspecified), the Potency entry in test [1], in test [2], in test [4], in test [6], in test [7] and in [8] was “inactive” in each case. Besides, in test [9], the Potency result was “inactive”. The Potency in [3] was 26.6 µM (active).

Regarding `Cc1ccc(O)c(C(C)(C)C)c1`, the Potency entry in [1], in [6], in [7], in [8] and in test [9] was “inactive” each time. The Potency in test [2] was 54.4 µM (active) and inactive; in [4] it was 27.3 µM (active) and 54.5 µM (active); in test [5], 5.44 µM (active) and 27.3 µM (active).

Consider `O=C(OCC(COC(=O)c1ccccc1)(COC(=O)c1ccccc1)COC(=O)c1ccccc1)c1ccccc1`, for which the Potency result in test [1], in [2], in [4], in test [6], in [7] and in [8] was “inactive” each time. Moreover, the Potency result in test [9] was “inactive”. Moreover, the Potency in test [5] was 3.06 µM (active).

Turning to `c1cc(C(c2ccc(OCC3CO3)cc2)c2ccc(OCC3CO3)cc2)ccc1OCC1CO1` (stereo unspecified), the Potency entry in [1], in test [2], in test [6], in test [7], in [8] and in [9] was “inactive” throughout.

`O=C1CCCCCN1SSN1CCCCCC1=O`: the Potency result in [1], in test [2], in test [4], in test [6], in test [7] and in test [8] was “inactive” throughout. Also, in test [9], the Potency entry was “inactive”.

Turning to `Fc1ccc([C@@H]2CCNC[C@H]2COc2ccc3c(c2)OCO3)cc1`, the Potency result in test [1], in test [4], in [6], in test [7], in test [8] and in test [9] was “inactive” throughout. Also, the Potency in [2] is 33.5 µM (active).

With `Oc1ccc(C2(c3ccc(O)cc3)CC3CC2C2CCCC32)cc1` (stereo unspecified), the Potency entry in [1], in test [4], in test [6], in test [7], in [8] and in test [9] was “inactive” in each case. Also, the Potency in [2] is 58.7 µM (active); in [5] it was 33 µM (active).

With `O=C1c2c(O)ccc(Nc3ccc(CCO)cc3)c2C(=O)c2c([N+](=O)[O-])ccc(O)c21`, the Potency entry in test [1], in test [2], in test [4], in test [6], in test [7] and in test [8] was “inactive” throughout. For the same compound, the Potency result in [9] was “inactive”. Further, the Potency in test [5] was 1.93 µM (active).
